# In the antibiotic and cytotoxicity screens of Wong et al. (2023):
# The whole screen tested about 39,000 compounds, of which about 1,500 (3.8%) were called active. The entries come from a sample that favours actives as a whole.
# Tested on: HSkMC (human skeletal muscle cells)
# Experiment: cytotoxicity call (relative viability < 0.9)
# Conditions: 10 µM
row,Compound,cytotoxicity call
1,CC(=O)Nc1nnc2n1CCS2,inactive
2,COc1ccccc1C(=O)Nc1ccc2c(c1)C(=O)N(C)[C@H]1CC[C@@H](CC(=O)NCc3ccc(Cl)c(Cl)c3)O[C@@H]1CO2,active
3,COc1cc(N2CCC(N3CCN(C)CC3)CC2)ccc1Nc1ncc(Cl)c(Nc2ccccc2S(=O)(=O)C(C)C)n1,active
4,O=C(C[C@@H]1CC[C@@H]2[C@H](COC[C@H](O)CN2S(=O)(=O)c2ccccc2F)O1)N1CCC(Cc2ccccc2)CC1,inactive
5,C[C@@H]1CCCCO[C@@H](CN(C)C(=O)Nc2ccccc2)[C@H](C)CN([C@H](C)CO)C(=O)c2cc(NC(=O)Nc3ccccc3)ccc2O1,inactive
6,C[C@H]1CN([C@@H](C)CO)C(=O)c2cccc(NS(=O)(=O)c3ccc(F)cc3)c2O[C@@H]1CN(C)C(=O)Nc1cccc2ccccc12,inactive
7,C[C@@H]1CN([C@H](C)CO)C(=O)c2cccc(NC(=O)c3ccc(-c4nccs4)cc3)c2O[C@H]1CN(C)S(=O)(=O)c1ccc(Cl)cc1,inactive
8,Cc1noc(C)c1S(=O)(=O)Nc1ccc2c(c1)C(=O)N([C@H](C)CO)C[C@H](C)[C@H](CN(C)S(C)(=O)=O)OCCCC[C@H](C)O2,inactive
9,C[C@@H]1CN([C@@H](C)CO)C(=O)c2cc(NC(=O)Cn3cnnn3)ccc2O[C@@H]1CN(C)Cc1ccc(Cl)c(Cl)c1,inactive
10,C[C@@H]1CCCCO[C@@H](CN(C)Cc2ccncc2)[C@H](C)CN([C@H](C)CO)C(=O)c2cc(NC(=O)Nc3ccc(C(F)(F)F)cc3)ccc2O1,inactive
11,O=C(O)Cn1c(=O)n(CC(=O)O)c2ccccc21,inactive
12,C[C@@H]1CCCCO[C@@H](CN(C)S(=O)(=O)c2cn(C)cn2)[C@@H](C)CN([C@@H](C)CO)C(=O)c2cc(NS(=O)(=O)c3cccs3)ccc2O1,inactive
13,C[C@H](CO)N1C[C@H](C)[C@@H](CN(C)Cc2ccc3c(c2)OCO3)Oc2ccc(NC(=O)Nc3ccc(C(F)(F)F)cc3)cc2CC1=O,active
14,C[C@H]1CN([C@@H](C)CO)C(=O)c2cc(NC(=O)Nc3ccc(C(F)(F)F)cc3)ccc2O[C@@H]1CN(C)Cc1ccc(Cl)c(Cl)c1,inactive
15,COc1ccc(S(=O)(=O)N(C)C[C@H]2Oc3ccc(NC(=O)Nc4c(C)noc4C)cc3C(=O)N([C@@H](C)CO)C[C@H]2C)cc1,inactive
16,COCC(=O)Nc1ccc2c(c1)OC[C@H](C)N(Cc1cccc(F)c1)C[C@H](C)[C@@H](OC)CN(C)C2=O,inactive
17,C[C@@H]1CN([C@H](C)CO)C(=O)c2cc(NS(C)(=O)=O)ccc2O[C@@H](C)CCCCO[C@@H]1CN(C)C(=O)CCCN(C)C,inactive
18,C[C@H](CO)N1C[C@H](C)[C@H](CN(C)Cc2ccccc2F)Oc2cc(C#CCN(C)C)ccc2S1(=O)=O,inactive
19,O=C(CCCCCNC(=O)OCc1ccc(CO[C@@H]2C[C@H](c3ccc(C(F)(F)F)cc3)C=C(C(=O)N3CCN(Cc4ccc5c(c4)OCO5)CC3)O2)cc1)NO,inactive
20,O=C(NC1CC1)[C@@H]1c2ccccc2C(=O)N(Cc2cc(C(F)(F)F)cc(C(F)(F)F)c2)[C@H]1c1ccc(CO)cc1,inactive
21,O=C(C[C@H]1C=C[C@@H](NC(=O)Nc2cc(F)ccc2F)[C@@H](CO)O1)NCCCN1CCOCC1,inactive
22,C[C@@H]1CN([C@H](C)CO)C(=O)c2cc(NC(=O)Nc3ccc4c(c3)OCO4)ccc2O[C@@H](C)CCCCO[C@H]1CN(C)S(=O)(=O)c1cccs1,inactive

row,Compound,cytotoxicity call
1,C[C@]12C[C@]3(O)O[C@@H](O1)[C@]1(COC(=O)c4ccccc4)[C@H]3C[C@@]12O[C@@H]1O[C@H](CO)[C@@H](O)[C@H](O)[C@H]1O,inactive
2,C[C@H]1CN([C@@H](C)CO)C(=O)Cc2cc(NC(=O)Nc3ccc(F)cc3)ccc2O[C@@H]1CN(C)Cc1ccc(-c2ccccc2)cc1,inactive
3,C[C@@H]1CN([C@@H](C)CO)S(=O)(=O)c2ccc(-c3cncnc3)cc2O[C@H]1CN(C)C(=O)C1CCCCC1,inactive
4,C[N+](C)(C)CCCCNC(=O)[C@H]1C[C@H]2C(=O)N3CCC[C@H]3C(=O)N2[C@H]1c1cccc(OCCO)c1,inactive
5,COc1ccc(S(=O)(=O)Nc2ccc3c(c2)C(=O)N([C@H](C)CO)C[C@H](C)[C@@H](CN(C)C(=O)Nc2ccccc2)OCCCC[C@@H](C)O3)cc1,inactive
6,C[C@H]1CN([C@@H](C)CO)C(=O)c2cccc(NC(=O)CCCCCC(=O)Nc3ccccc3N)c2O[C@@H]1CN(C)Cc1ccc(C(F)(F)F)cc1,inactive
7,O=C(CN1CCOCC1)N[C@@H]1CC[C@H](CCn2cc(C3CC3)nn2)O[C@H]1CO,inactive
8,O=C(/C=C/c1ccc(O)c(O)c1)O[C@H]1[C@H](O)C[C@](OC(=O)/C=C/c2ccc(O)c(O)c2)(C(=O)O)C[C@H]1O,inactive
9,C[C@H]1CN([C@@H](C)CO)C(=O)Cc2cc(NC(=O)Nc3ccc4c(c3)OCO4)ccc2O[C@H]1CN(C)Cc1ccc(C(F)(F)F)cc1,inactive
10,C=c1cc(C)ccc1=C1NN=C(NC(=O)CC)O1,inactive
11,C[C@@H]1CN([C@H](C)CO)C(=O)c2c(c3ccccc3n2C)-c2ccccc2CO[C@@H]1CN(C)C(=O)Nc1cccc(Cl)c1Cl,active
12,CNC[C@H]1OCCCC[C@@H](C)Oc2ccc(NS(=O)(=O)c3cn(C)cn3)cc2C(=O)N([C@@H](C)CO)C[C@@H]1C,inactive
13,CCCCCCc1nc(-c2ccc(-c3ccc(Cl)c(Cl)c3)o2)cc2c1[Si](C(C)C)(C(C)C)OC2,active
14,COc1cc(O)c2c(=O)cc(C)oc2c1CC=C(C)C,inactive
15,COc1ccc2c3c(n(c2c1)C)[C@H](CO)N(C[C@]13CCN(CC1)C(=O)c1ccccn1)C(=O)c1ccccn1,inactive
16,C[C@H]1CN([C@@H](C)CO)C(=O)Cc2cc(NS(C)(=O)=O)ccc2O[C@@H]1CN(C)C(=O)Nc1ccc2c(c1)OCO2,inactive
17,C[C@@H]1CCCCO[C@@H](CN(C)C(=O)Nc2ccccc2)[C@H](C)CN([C@@H](C)CO)C(=O)c2cc(NC(=O)Nc3cccc4ccccc34)ccc2O1,inactive
18,C[C@H](CO)N1C[C@H](C)[C@@H](CN(C)C(=O)c2ccccc2)OCCCC[C@H](C)Oc2ccc(NC(=O)NC3CCCCC3)cc2C1=O,inactive
19,C[C@@H]1CN([C@H](C)CO)C(=O)Cc2cc(NC(=O)C3CCCCC3)ccc2O[C@@H]1CN(C)Cc1ccc(Cl)c(Cl)c1,active
20,COc1ccc2c3c([nH]c2c1)[C@H](CO)N(C[C@]13CCN(CCc2ccccc2)CC1)C(=O)CN1CCOCC1,inactive
21,CC(C)c1cc(C(C)C)c(CC(=O)NS(=O)(=O)Oc2c(C(C)C)cccc2C(C)C)c(C(C)C)c1,active
22,COc1cc(C=CC(=O)O)cc(OC)c1OC,inactive

row,Compound,cytotoxicity call
1,C[C@H](CO)N1C[C@H](C)[C@@H](CN(C)Cc2ccc(C(F)(F)F)cc2)Oc2ccc(NC(=O)Nc3ccc(C(F)(F)F)cc3)cc2CC1=O,active
2,COc1ccc(S(=O)(=O)Nc2ccc3c(c2)C(=O)N([C@H](C)CO)C[C@H](C)[C@H](CN(C)Cc2ccc(Cl)c(Cl)c2)OCCCC[C@H](C)O3)cc1,active
3,C[C@@H]1CN([C@@H](C)CO)C(=O)c2cccc(NC(=O)Nc3ccccc3)c2O[C@@H]1CN(C)C(=O)Nc1cccc2ccccc12,active
4,COCC(=O)Nc1ccc2c(c1)CC(=O)N2,inactive
5,C[C@H]1CN([C@@H](C)CO)C(=O)Cc2cc(NC(=O)C3CCCCC3)ccc2O[C@@H]1CN(C)Cc1ccc(-c2ccccc2)cc1,inactive
6,C[C@@H]1CCCCO[C@H](CN(C)C(=O)c2ccncc2)[C@@H](C)CN([C@@H](C)CO)C(=O)c2cc(NC(=O)NC3CCCCC3)ccc2O1,inactive
7,CCc1cc(=O)oc2c(C)c(O[C@@H]3O[C@H](CO)[C@@H](O)[C@H](O)[C@H]3O)ccc12,active
8,NCC(=O)NCC(=O)O,inactive
9,C[C@H](CO)N1C[C@H](C)[C@@H](CN(C)Cc2ccc(Cl)c(Cl)c2)OCCCC[C@H](C)Oc2ccc(NC(=O)Nc3ccc(C(F)(F)F)cc3)cc2C1=O,active
10,O=C(NCCN1CCOCC1)c1cccs1,inactive
11,COc1ccc(S(=O)(=O)N(C)C[C@@H]2Oc3ccc(NC(=O)Cc4ccccc4)cc3C(=O)N([C@@H](C)CO)C[C@@H]2C)cc1,inactive
12,COc1ccc([Si](C)(C)[C@@H]2[C@@H](CCO)O[C@]3(C(=O)N(Cc4ccc(N5C(=O)c6ccccc6Oc6ccccc65)cc4)c4ccccc43)[C@H]2C)cc1,inactive
13,CCOC(=O)/C=C/C(=O)N1CCC=CC1=O,active
14,CC(C)NC(=O)N(C)C[C@@H]1OCCCC[C@@H](C)Oc2ccc(NC(=O)Nc3ccc(C(F)(F)F)cc3)cc2C(=O)N([C@@H](C)CO)C[C@H]1C,inactive
15,O=C(C[C@H]1C=C[C@H](NS(=O)(=O)c2ccc(F)cc2)[C@@H](CO)O1)NCCN1CCCCC1,inactive
16,C[C@@H]1CN([C@@H](C)CO)S(=O)(=O)c2ccc(C#Cc3ccccc3F)cc2O[C@H]1CN(C)C(=O)c1ccc2c(c1)OCO2,active
17,C[C@H](CO)N1C[C@H](C)[C@H](CN(C)Cc2ccc(Cl)c(Cl)c2)Oc2ccc(NS(=O)(=O)c3ccccc3)cc2CC1=O,inactive
18,C[C@H](CO)N1C[C@H](C)[C@H](CN(C)C(=O)Nc2ccc(F)cc2)Oc2ccc(NC(=O)CCCCCC(=O)Nc3ccccc3N)cc2C1=O,inactive
19,C[C@H](CO)N1C[C@H](C)[C@H](CN(C)Cc2ccc(C(F)(F)F)cc2)Oc2ccc(NC(=O)Nc3ccc(F)cc3)cc2CC1=O,active
20,C[C@H](O)C#Cc1ccc2c(c1)O[C@@H](CN(C)C(=O)Cc1ccccn1)[C@H](C)CN([C@@H](C)CO)S2(=O)=O,inactive
21,COc1cc2c(N3CCN(C(=O)Nc4ccc(OC(C)C)cc4)CC3)ncnc2cc1OCCCN1CCCCC1,inactive
